# WRN helicase inh = WRN helicase (human) inhibition | WRN helicase unwinding, fluorescent forked duplex, kinetic | Potency, µM (doses to about 114 µM), without a hit: at the top dose activity change, negative = inhibition, usual class: inhibitors | AID 651768 | Q14191 | hit rate 0.46% among 360,000; note: nearly all actives have a fitted effect of over 55% in size
#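 Fluorescence dequenching readout, ex 525 nm/em 598 nm, kinetic mode: forked duplex DNA (100 nM final) with adjacent fluorophore and quencher unwound by WRN (20 nM final) with 2 mM ATP. Compound preincubation 15 min, room temperature.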
# BLM inh = inhibitors of human Bloom syndrome helicase BLM; hit rate 0.2% among 350,000; recombinant BLM DNA unwinding, fluorescence dequenching; AID 2528; Potency, µM (top dose mostly 56.1 µM), for the others: at the highest dose activity change, negative = inhibition, actives largely listed as inhibitors; P54132;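 note: plate controls were vehicle for no effect and no enzyme for full effect; nearly all actives have a fitted effect of over 35% in size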
# L3MBTL1 block = inhibitors of human L3MBTL1; AID 485360; AlphaScreen L3MBTL1–H3K9me1 peptide binding; hit rate 0.66% among 230,000; Potency, µM (series often up to 57.1 µM), without a hit: top-dose activity, negative = inhibition, usual class: inhibitors; Q9Y468; note: nearly all actives have a fitted effect of over 60% in size
#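 AlphaScreen proximity signal between nickel-chelate acceptor and streptavidin donor beads (final 10 ug/mL) reports binding of 50 nM L3MBTL1 to 75 nM biotin-H3 K9me1 peptide; complex incubated with compounds 30 min at room temperature; cefsulodin titration as control.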
# RECQ1 inh-1 = RECQ1 (human) helicase inhibition. hit rate 0.54% among 240,000. Potency, µM (series often up to 57.3 µM), inactives show top-dose activity, negative = inhibition, hits mostly inhibitors. AID 2549. RECQ1 DNA unwinding, red fluorescence kinetic read;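 note: plate controls were vehicle for no effect and no enzyme for full effect; nearly all actives have a fitted effect of over 30% in size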
# Target sequence (P46063 whole entry, looked up): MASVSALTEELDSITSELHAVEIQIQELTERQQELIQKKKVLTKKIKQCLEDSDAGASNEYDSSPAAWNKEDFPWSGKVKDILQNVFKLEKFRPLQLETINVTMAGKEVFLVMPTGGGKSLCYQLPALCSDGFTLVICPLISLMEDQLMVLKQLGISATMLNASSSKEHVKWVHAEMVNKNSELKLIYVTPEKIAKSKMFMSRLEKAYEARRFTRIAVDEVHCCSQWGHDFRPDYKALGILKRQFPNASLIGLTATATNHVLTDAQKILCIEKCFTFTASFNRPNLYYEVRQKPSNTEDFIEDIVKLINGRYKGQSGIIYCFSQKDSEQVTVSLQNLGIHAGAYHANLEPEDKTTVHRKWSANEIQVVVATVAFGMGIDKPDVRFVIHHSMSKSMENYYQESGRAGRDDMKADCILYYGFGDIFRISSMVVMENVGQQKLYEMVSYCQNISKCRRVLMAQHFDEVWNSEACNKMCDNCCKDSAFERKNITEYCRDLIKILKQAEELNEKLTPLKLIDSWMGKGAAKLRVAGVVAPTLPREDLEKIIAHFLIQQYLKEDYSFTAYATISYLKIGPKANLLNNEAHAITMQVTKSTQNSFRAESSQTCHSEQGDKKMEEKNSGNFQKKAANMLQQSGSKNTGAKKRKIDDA
#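 50 nM RECQ1T1 preincubated 15 min with compound in Tris pH 8.0 buffer with MgCl2, DTT, Tween-20 and 2.5 ug/ml poly(dI-dC); started with 200 nM TAMRA/BHQ-2 forked duplex and 2 mM ATP. Unwinding read as fluorescence (525/598 nm), two reads 2 h apart.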
# APEX1 inh = APE1 (human) endonuclease inhibition; P27695; recombinant APE1, TAMRA/BHQ-2 abasic DNA cleavage fluorescence; Potency, µM (titrated, usually from 65.8 µM), without a hit: at the highest dose activity change, negative = inhibition, usual class: inhibitors; hit rate 0.35% among 350,000;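 note: plate controls were vehicle for no effect and reference inhibitor for full effect; nearly all actives have a fitted effect of over 55% in size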
#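 Incision of a quenched TAMRA/BHQ-2 THF abasic-site duplex (50 nM) by 0.75 nM APE1, after 15 min compound preincubation, measured as fluorescence increase over three 60 s reads. Values normalized to buffer, DMSO and NSC13755 control wells.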
# RECQ1 conf = confirmation of human RECQ1 helicase inhibitors | shares compounds with RECQ1 inh-1 | Potency, µM (top dose mostly 229 µM), for the others: at the highest dose activity change, negative = inhibition, usual class: inhibitors | hit rate 28% among 610 | RECQ1 helicase DNA unwinding, fluorescence; note: nearly all actives have a fitted effect of over 45% in size
# RECQ1 ADP FP = ADP displacement flagged in RECQ1 inhibitor counter-screen; hit rate 27% among 530; ADP fluorescence polarization displacement counterscreen; AID 2711; shares compounds with RECQ1 inh-1; Potency, µM (series often up to 228 µM), inactives show top-dose activity change, negative = inhibition, usual class: inhibitors; note: nearly all actives have a fitted effect of over 45% in size
# RECQ1 inh-2 = RECQ1 helicase inhibition confirmed, round 2. shares compounds with RECQ1 inh-1. recombinant RECQ1 DNA unwinding, red fluorescence. Potency, µM (doses to about 119 µM), for inactives: top-dose activity, negative = inhibition, hits mostly inhibitors. hit rate 15% among 1,100. AID 504841; note: nearly all actives have a fitted effect of over 50% in size
# The depositor's hits bear a star; i = inactive; u = inconclusive; x = no result shown; [ ] = another dose, or the depositor's remark. Hits are enriched below; roughly 0.92% of the tested compounds scored in any of these assays. Calls come from the whole dose curve; as a rule, active = well fitted curve in the direction sought with a large enough effect; inconclusive = small, poorly fitted or top-dose-only effect, or another doubt; inactive = no such curve, though single readings can be large; an effect the other way counts as inactive or inconclusive. Unless noted, % is set by controls: 0 for no effect and ±100 for the full control effect; potency is the fitted concentration of half-maximal effect.
SMILES,WRN helicase inh,BLM inh,L3MBTL1 block,RECQ1 inh-1,APEX1 inh,RECQ1 inh-2,others
Cc1ccc(CNC(=O)CN2C(=O)CCc3cc(S(=O)(=O)N4CCCCC4)ccc32)cc1,x,-1%,x,x,x,x,
CC1(C)S[C@@H]2[C@H](NC(=O)C(C(=O)O)c3ccsc3)C(=O)N2[C@H]1C(=O)O (stereo partly specified),x,x,x,x,0%[21 µM],x,
Cc1c(C)n(C(=O)CSc2nc3ccccc3[nH]2)c2ccccc12,u,-11%,x,8.9µM*,14µM*,35µM*,RECQ1 conf=50µM*;RECQ1 ADP FP=3%[91.9 µM]
O=C(O)CC(O)CC(O)/C=C/c1c(C2CC2)nc2ccccc2c1-c1ccc(F)cc1 (stereo unspecified),x,-9%,x,x,x,x,
O=C(Cc1cccc2ccccc12)N/N=C/c1ccc(F)cc1,-4%,2%,8%,i,13%,x,
Cc1cccc(NC(=O)CSc2nc3ccccc3nc2N2CCC(C)CC2)c1,x,-9%,x,x,x,x,
O=C(CC1C(=O)NCCN1Cc1ccc(-c2ccccc2)cc1)NCCOc1cccnc1 (stereo unspecified),0%,1%,-4%,u,-7%,-14%,
COC(=O)NC(c1ccco1)[C@@]1(C(=O)OC)CCCC1=O (stereo partly specified),x,2%[12.4 µM],x,i[11.5 µM],u,x,
CC(C)(C)n1ncc2c(=O)n(Cc3cccc(-c4ccccc4)c3)cnc21,x,x,x,x,-4%,x,
CCNc1ncc2nc(-c3ccc(OC)cc3)c(=O)n(CCc3ccccc3)c2n1,x,1%,x,-12%,12%,x,
COc1cc2ncc(-c3ccccc3)nc2cc1OC,x,x,x,13%,-6%,x,
O=C(Cn1nnc(-c2ccc(S(=O)(=O)N3CCCC3)cc2)n1)Nc1ccccc1-n1cccc1,-7%,-6%,-9%,i,-7%,x,RECQ1 conf=4%;RECQ1 ADP FP=0%
O=C(O)/C(=C\c1ccccc1Cl)c1ccc(S(=O)(=O)N2CCCCC2)s1,-14%[57.1 µM],-16%,-11%,3%,24%,x,RECQ1 conf=126µM*;RECQ1 ADP FP=-9%
COc1ccc(-c2nc(-c3ccccn3)ncc2S(C)(=O)=O)cc1,-27%[57.1 µM],-1%,0%,-13%,1%,x,
COc1ccc(NS(=O)(=O)c2cccc(C(=O)N/N=C/c3ccc(O)cc3)c2)cc1,u,-21%,-1%,-28%,-9%,x,
CCC(=O)OCCNc1cc(SCCC(=O)OC)c2nonc2c1[N+](=O)[O-],-9%,3%,-8%,-8%,28%,x,
CN(C)C(=O)NC1CCCCCCC1,x,3%,x,-8%,-3%,x,
CNc1ccc(Br)cc(C(=O)/C=C/c2ccc(OC)cc2)c1=O,-8%[11.6 µM],u,-16%,u,u,-13%,
COc1ccc(-n2c(N)c(C(=O)NCC3CCCO3)c3nc4ccccc4nc32)c(OC)c1 (stereo unspecified),-9%,-10%,1%,u,u,-20%,
Cc1nc2cnc(N3CCOCC3)nc2n(Cc2ccc(F)cc2)c1=O,x,-9%,x,0.63µM*,-9%,-12%,
CC1=C(C)CS(=O)N(c2ccc(S(N)(=O)=O)cc2)C1 (stereo unspecified),u,-4%,-2%,i,-6%,x,
CC(C)C(NS(=O)(=O)c1cccc2nsnc12)C(=O)N1CCn2c1nc1ccccc12 (stereo unspecified),-6%,-5%,x,2%,13%,x,RECQ1 conf=10%;RECQ1 ADP FP=u
Cc1ccc(NC(=O)COC(=O)CNC(=O)c2cccc([N+](=O)[O-])c2)cc1S(=O)(=O)N1CCCCCC1,-12%,-9%,-12%,32µM*,u,-16%,
O=C(O)c1cccc(Cn2c(Cl)c(/C=N/NC(=O)c3ccccc3)sc2=O)c1,-8%,1%,-4%,-10%,3%,x,
COc1ccc(C2=Nn3c(nnc3-c3cccc(OC)c3OC)SC2)cc1OC,x,-4%,x,-4%,3%,x,
SMILES,WRN helicase inh,BLM inh,L3MBTL1 block,RECQ1 inh-1,APEX1 inh,RECQ1 inh-2,others
C=CCn1c(=O)[nH]c2cc(C(=O)N3CCN(c4ccc(C(C)=O)cc4)CC3)ccc2c1=O,u,-25%,x,4.5µM*,-7%,u,RECQ1 conf=u;RECQ1 ADP FP=-2%[91.9 µM]
Cc1cccc(C(=O)OC2CCN(C)CC2)c1,-2%,-4%,-20%,-3%,0%,x,
CS(=O)(=O)Nc1ccc(-c2ccc(/C=C3\SC(N)=NC3=O)o2)cc1,u,-5%,-6%,x,12%,x,
Cc1[nH]c2ccccc2c1C1(O)C(=O)N(Cc2ccccc2)c2ccc(Br)cc21 (stereo unspecified),x,-14%,x,x,x,x,
CC(C)C[C@H](NC(=O)[C@H](CCCCN)NC(=O)[C@H](CCC(N)=O)NC(=O)[C@H](Cc1cnc[nH]1)NC(=O)[C@H](Cc1cnc[nH]1)NC(=O)[C@@H](N)C(C)C)C(=O)N[C@H](C(=O)N[C@@H](Cc1ccccc1)C(=O)N[C@@H](Cc1ccccc1)C(=O)N[C@@H](C)C(=O)N[C@@H](CCC(=O)O)C(=O)N[C@@H](CC(=O)O)C(=O)N[C@H](C(=O)NCC(=O)N[C@@H](CO)C(=O)N[C@@H](CC(N)=O)C(=O)N[C@@H](CCCCN)C(=O)O)C(C)C)C(C)C,x,-3%,x,10%,1%,x,
CNC1C(O)C2OC3OC(C)CC(=O)[C@@]3(O)O[C@H]2[C@H](NC)C1O (stereo partly specified),x,4%,x,-8%,1%,x,
O=C(NC(Cc1ccccc1)C(=O)O)c1ccc(S(=O)(=O)N2CCCCC2)cc1 (stereo unspecified),-1%,3%,x,-4%,3%,x,RECQ1 conf=12%;RECQ1 ADP FP=u
CN(C)CCNC(=O)c1cccc2nc3cccc(F)c3nc12,-18%[11.6 µM],x,x,x,x,x,
CC1OC(Oc2c(-c3cc(O)c(O)c(O)c3)oc3cc(O)cc(O)c3c2=O)C(O)C(O)C1O (stereo unspecified),-3%[11.6 µM],-8%,u,1%,7%,x,
Cc1c(N=C2C=C(Br)C(=O)C(Br)=C2)c(=O)n(-c2ccccc2)n1C,-1%[11.6 µM],-24%,x,22µM*,8.9µM*,x,RECQ1 conf=24%[114 µM]
COc1cc(C2NCC(c3ccc(Cl)cc3Cl)c3c2[nH]c2ccccc32)cc(OC)c1OC (stereo unspecified),0%,-14%,-19%,u,-5%,-23%,
NNc1nc2sc3c(c2c(=O)n1Cc1ccccc1)CCC3,-15%[11.6 µM],-12%,-30%,-3%,-9%,x,
COc1ccc(C(=O)Cn2c3ccccc3n3nc(CCC(=O)O)c(=O)nc23)cc1OC,4%,0%,x,-8%,-2%,x,RECQ1 conf=21%;RECQ1 ADP FP=u
O=C(Cc1cccs1)NC1C(=O)N2C(C(=O)[O-])=C(C[n+]3ccccc3)CSC12 (stereo unspecified),x,-22%,x,u,x,x,RECQ1 conf=u;RECQ1 ADP FP=6.3µM*
O=C(O)CCC(=O)N1N=C(c2ccco2)CC1c1cccs1 (stereo unspecified),-16%,-2%,2%,-4%,5%,x,RECQ1 conf=-4%;RECQ1 ADP FP=5%
CCOc1ccccc1NC(=O)CN(C)S(=O)(=O)c1cnc[nH]1,9%,-1%,14%,16µM*,-3%,-2%,RECQ1 conf=-1%[114 µM];RECQ1 ADP FP=8%[91.9 µM]
